# Screening results from PubChem BioAssay.
# Tg IFNy HTS: T. gondii growth inhibition under IFN-gamma; Toxoplasma gondii growth in IFN-gamma-treated host cells; active compounds read low; activity change, negative = inhibition, % (concentration not given with the values); actives 3.8% (n = 69,000); AID 1259416; in the data active = activity change below about -70%, passing the limit was not always enough;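 note: host cells are HeLa cells infected with Toxoplasma gondii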
# Active calls of the source: *; ! = a repeat was not active. Many of the other results were omitted from the sample, so hits are more common in it than they were.
SMILES,Tg IFNy HTS
Cc1oc(C2CCN(C(=O)Nc3cccc(Cl)c3C)CC2)nc1C(=O)N(C)C,15
COc1ccc(-c2c(C)nc3ccc(Cl)cc3c2-c2ccccc2)cc1OC,-95*
Cc1onc(-c2ccccc2)c1CNC(=O)Nc1csc2ccccc12,-98*
C=CCn1c(=O)c(C(=O)NCc2ccco2)c(O)c2ccccc21,114
O=C1NCCNC12CCN(S(=O)(=O)c1cc(Cl)c(Cl)s1)CC2,-5
N#Cc1cc2c(cc1C#N)N1CCCc3cccc(c31)O2,-92*
COc1cc([C@@H]2c3cc4c(cc3C(OC3OC5COC(C)OC5C(O)C3O)C3OCC(=O)[C@@H]32)OCO4)cc(OC)c1O (some centres undefined),-81*
Cc1ccc2c(c1)C(=O)NC1(CCN(C(=O)Cc3cccc(F)c3)CC1)N2C,9
CCCOc1ccc(-c2noc(-c3c(O)c4cc(F)ccc4n(C)c3=O)n2)cc1,0
COc1ccc(C2(C(=O)N3CCCC(N(C)C)CC3)CCCC2)cc1 (centres undefined),5
OC(CSc1cccs1)CN1CCN(C(c2ccccc2)c2ccccc2)CC1 (centres undefined),-94*
CC(C)c1ccc(NC(=O)CN2C(=O)CCc3cc(S(=O)(=O)N4CCCCC4C)ccc32)cc1 (centres undefined),-75*
COc1ccc(CNC(=O)CN2CCC3(CC2)N=C(c2ccc(C)c(C)c2)C(=O)N3)cc1,20
CCC(C)NC(=O)C(=O)N1CCC(N2CCC(C(=O)NC(C)C)CC2)CC1 (centres undefined),-3
CCn1c(C2CCCN(C(=O)c3cnc4ccccn4c3=O)C2)nn(C)c1=O (centres undefined),13
CCOc1cccc(CNc2c(C(=O)OC)c(=O)[nH]c3c(Cl)cccc23)c1,-82*
CCOc1ccc(-c2nc3c(s2)CN(S(=O)(=O)c2cc(F)ccc2C)CC3)cc1,-95*
Cn1nnnc1SCCNCC(=O)NC1CCCCCCC1,-3
Cc1ccc(Nc2nc(C(=O)Nc3ccc(C)c(C)c3)nc3ccccc23)cc1,44
CN1C(=O)c2cc(NC(=O)NCc3ccccc3)ccc2OC[C@H]2O[C@H](CC(=O)NCC3CCCCC3)CC[C@@H]21,-20
Cc1ccc(Sc2ncnc3ccsc23)cc1,46
COc1ccc(OC)c(-c2cc(C(N)=O)ccc2C)c1,-76*
CCn1cc(-c2cc(C(=O)Nc3nc4cc(Cl)ccc4s3)no2)cn1,-41
Cc1ccc(CN2CCN(C3CCN(C(C)C)CC3)C(CCO)C2)cc1C (centres undefined),4
Cc1noc(C)c1CN1CC2(CCN(C(=O)N(C)C)C2)CC1=O (centres undefined),29
SMILES,Tg IFNy HTS
CN(Cc1cnc(-c2ccco2)nc1)Cc1cnn(-c2ccc(F)cc2)c1,-4
O=C(Nc1ccc2c3c(cccc13)CC2)c1cccnc1Cl,32
O=C(NCCc1c[nH]c2ccc(Cl)cc12)c1cc(-c2cccnc2)nc2ccccc12,-2
COc1ccccc1-c1cccc(-c2nc(C(=O)NCc3ccncc3)cc3c2[C@H](CCO)N([S@@](=O)C(C)(C)C)C3)c1,-2
O=C1CC[C@@H](NCC2=Cc3ccccc3OC2)[C@H](c2cc(F)cc(F)c2)N1,80
Cn1c(=O)c2c(-c3ccc(F)cc3)cc(-c3cccc(F)c3)nc2n(C)c1=O,-10
COc1ccc(-c2nnc(-c3nc(NCc4cccc(Br)c4)c4ccccc4n3)o2)cc1,91
Cc1nc(-c2ccc(Cl)cc2)sc1CCNC(=O)C(=O)Nc1cccc(F)c1,-12
O=C(c1cn[nH]c1-n1cnnn1)N1CCCC(CCc2ccc(F)cc2)C1 (centres undefined),-13
CN1CCCC(CN2c3ccccc3Sc3ccccc32)C1 (centres undefined),16
Cc1ccc(-c2cc(-c3ccccc3)nc(-n3nc(C)cc3C)n2)cc1,-104*
COC[C@@H]1CN(CC2CC2)C[C@@]12CCN(C(=O)Cc1ccccc1)C2,-64
CN(C)C(=O)c1ccc2ncnc(N3CCCCC3)c2c1,-19
Cc1cccc(-c2cn[nH]c2C2CCN(C(=O)c3ncc[nH]3)CC2)c1,-10
CCOC(=O)c1nc(NCCCN2CCN(Cc3ccccc3)CC2)c2ccccc2n1,2
CCCC(=O)N1CCc2c([nH]c3ccccc23)C1c1ccc(Cl)cc1 (centres undefined),-104*
Cc1ncc(C(=O)N2CCCC(CCc3ccc(F)cc3)C2)s1 (centres undefined),-14
C[C@H](CO)N1C[C@H](C)[C@H](CN(C)Cc2cccc(C(F)(F)F)c2)OCc2cnnn2CCCC1=O,179
Cc1cccc(-n2cc(-c3ccnc(NC(C)Cc4ccncc4)n3)cn2)c1 (centres undefined),-51
COc1cccc(NC(=O)Cn2c(=O)ccc3cc(S(=O)(=O)N4CCCC4)ccc32)c1,-46
CCn1c(=O)c(C(=O)Nc2cccc(C)n2)c(O)c2ccccc21,74
Clc1nnc(N2CCCCC2)c2ccccc12,-88*
CCN1c2cc(C)ccc2-n2cccc2C12CCN(S(=O)(=O)c1ccc3c(c1)oc(=O)n3C)CC2,61
CO[C@H]1CN(C)C(=O)c2cc(NC(=O)c3cccc(F)c3)ccc2OC[C@@H](C)N(C)C[C@H]1C,8
COc1ccc(S(=O)(=O)NCc2nc(-c3ccccc3)oc2C)cc1,20
Cc1ccc(C2c3[nH]c4ccccc4c3CCN2C(=O)CCC2CCCC2)cc1 (centres undefined),-67
